Laboratory results as given in the supplement of paper PMC10849652.
Targets with a hit are over-represented here; the source holds about 8,800 in all. About 0.5% of all pairs of compound and target were hits.

Tests used:
Experiment in all cases: log2 fold change, soluble protein after heating vs DMSO (PISA); higher = thermal stabilisation; K562 lysate, 10 uM; active = over 0.2 and 3.5 SD of the protein, either way, in both replicates (recomputed)
[1] = compound: C#Cc1cccc(Nc2ncnc3cc(OCCOC)c(OCCOC)cc23)c1 [erlotinib]
Method in brief: (§1)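 Dounce homogenisation of K562 pellets in PBS pH 7.4 with 1 mM MgCl2 produced a crude extract, used at 1 mg/mL protein. Exposure to 10 μM compound lasted 30 min, and aliquots were then heated for 3 min across 48°C-58°C, pooled and brought to 0.5% NP-40 at 4°C. The supernatant after 21,000xg for 90 min was quantified by TMTpro 16plex LC-MS/MS with channel sums equalised. Duplicate values are given as log-two fold change in thermal stability relative to solvent controls.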

[2] = compound: C/C(=N\NC(=O)C1=CC(=CC=C1)S(=O)(=O)N2CCOCC2)/C3=C(C=CC(=C3)Cl)O
Method in brief: as §1

[3] = compound: C1=CC(=CC=C1C2=NC3=C(N2)C=C(C=C3)C(=O)N)OC4=CC=C(C=C4)Cl
Method in brief: as §1

[4] = compound: C1=CC2=C(C=CC(=C2)/C=C\3/C(=O)NC(=NCC4=CC=CS4)S3)N=C1
Method in brief: as §1

[5] = compound: C1=CC2=NC=CN=C2C=C1/C=C/3\C(=O)NC(=O)S3
Method in brief: as §1

[6] = compound: C1=CC=C(C=C1)C2=NC(=C(N2)C3=CC=NC=C3)C4=CC(=C(C=C4)Cl)O
Method in brief: as §1

[7] = compound: C1=CC=C2C(=C1)C3=NNC4=CC=CC(=C43)C2=O
Method in brief: as §1

[8] = compound: C1CCN(C1)C(=O)NC2=CC=CC(=C2)NC3=NC=C(C(=N3)NCCC4=CN=CN4)Br
Method in brief: as §1

[9] = compound: C1CN(CCC1(CC2=CC=C(C=C2)Cl)N)C3=NC=NC4=C3C=CN4
Method in brief: as §1

[10] = compound: C1COCCN1CCN2C3=CC=CC=C3N=C2NC(=O)C4=CC(=CC=C4)[N+](=O)[O-] [IRAK-1-4 Inhibitor I]
Method in brief: as §1

Measured: log2 fold change

OGFR (UniProt Q9NZT2)
inactive: [1] 0.023 | [2] 0.023 | [3] 0.018 | [4] -0.015 | [5] -0.012 | [6] -0.011 | [7] -0.027 | [8] -0.01 | [9] 0.038 | [10] -0.012

PAXBP1 (UniProt Q9Y5B6)
inactive: [1] 0.019 | [2] -0.035 | [3] 0.025 | [4] -0.01 | [5] 0.018 | [6] 0.026 | [7] -0.04 | [8] -0.022 | [9] 0.029 | [10] 0.013

NUP160 (UniProt Q12769)
inactive: [1] 0.038 | [2] 0.041 | [3] -0.033 | [4] -0.006 | [5] 0.038 | [6] -0.012 | [7] -0.075 | [8] -0.029 | [9] 0.015 | [10] -0.013

MTA3 (UniProt Q9BTC8)
inactive: [1] 0.025 | [2] -0.051 | [3] 0.02 | [4] -0.022 | [5] -0.078 | [6] -0.046 | [7] 0 | [8] 0.004 | [9] 0.025 | [10] 0.012

NCAPH (UniProt Q15003)
inactive: [1] 0.036 | [2] -0.008 | [3] -0.006 | [4] -0.007 | [5] -0.002 | [6] -0.012 | [7] -0.063 | [8] -0.008 | [9] -0.018 | [10] 0

OSBPL6 isoform 5 (UniProt Q9BZF3)
inactive: [1] 0.182 | [3] 0.09 | [4] -0.006 | [5] -0.012 | [6] 0.257 | [7] 0.107 | [8] -0.029 | [9] -0.015 | [10] -0.08
active: [2] 0.398

NSA2 (UniProt O95478)
inactive: [1] -0.015 | [2] -0.15 | [3] 0.009 | [4] -0.102 | [5] -0.05 | [6] -0.002 | [7] -0.016 | [8] 0.157 | [9] 0.109 | [10] -0.006

MTMR6 (UniProt Q9Y217)
inactive: [1] 0.01 | [2] 0.044 | [3] 0.002 | [4] -0.008 | [5] -0.004 | [6] -0.009 | [7] -0.052 | [8] -0.013 | [9] 0.015 | [10] -0.013

NPM3 (UniProt O75607)
inactive: [1] 0.023 | [2] -0.047 | [3] 0.034 | [4] 0.019 | [5] -0.059 | [6] -0.013 | [7] 0.025 | [8] -0.004 | [9] 0.053 | [10] -0.028

NFKBIE (UniProt O00221)
inactive: [1] 0.014 | [2] -0.009 | [3] -0.117 | [4] 0.059 | [5] -0.022 | [6] 0.059 | [7] -0.026 | [8] -0.078 | [9] 0.081 | [10] 0.119

MYCBP (UniProt Q99417)
Sequence of UniProt Q99417 (Q99417 whole entry, looked up): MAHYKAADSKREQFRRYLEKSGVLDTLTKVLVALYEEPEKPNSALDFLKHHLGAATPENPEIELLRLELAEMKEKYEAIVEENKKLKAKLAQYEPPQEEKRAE
inactive: [1] 0.007 | [2] -0.001 | [3] 0.011 | [4] 0.007 | [5] 0 | [6] 0.019 | [7] 0 | [8] 0.024 | [9] 0.076 | [10] 0.04

ORC3 isoform 2 (UniProt Q9UBD5)
inactive: [1] -0.006 | [2] -0.048 | [3] -0.046 | [4] 0.004 | [5] 0.053 | [6] -0.011 | [7] -0.045 | [8] -0.015 | [9] -0.007 | [10] -0.008

NDUFA4 (UniProt O00483)
inactive: [1] 0.038 | [2] 0.092 | [3] -0.012 | [4] 0.055 | [5] 0.009 | [6] 0.055 | [7] 0.046 | [8] 0.012 | [9] 0.001 | [10] -0.01

NLRP2 (UniProt Q9NX02)
inactive: [1] 0.004 | [2] -0.015 | [3] -0.002 | [4] -0.005 | [5] -0.013 | [6] -0.002 | [7] -0.021 | [8] 0.01 | [9] -0.031 | [10] -0.043

OARD1 (UniProt Q9Y530)
inactive: [1] 0.002 | [2] -0.1 | [3] 0.008 | [4] 0.028 | [5] -0.019 | [6] -0.015 | [7] -0.031 | [8] -0.036 | [9] 0.041 | [10] -0.01

NF1 (UniProt P21359)
Sequence of UniProt P21359 (P21359 whole entry, looked up): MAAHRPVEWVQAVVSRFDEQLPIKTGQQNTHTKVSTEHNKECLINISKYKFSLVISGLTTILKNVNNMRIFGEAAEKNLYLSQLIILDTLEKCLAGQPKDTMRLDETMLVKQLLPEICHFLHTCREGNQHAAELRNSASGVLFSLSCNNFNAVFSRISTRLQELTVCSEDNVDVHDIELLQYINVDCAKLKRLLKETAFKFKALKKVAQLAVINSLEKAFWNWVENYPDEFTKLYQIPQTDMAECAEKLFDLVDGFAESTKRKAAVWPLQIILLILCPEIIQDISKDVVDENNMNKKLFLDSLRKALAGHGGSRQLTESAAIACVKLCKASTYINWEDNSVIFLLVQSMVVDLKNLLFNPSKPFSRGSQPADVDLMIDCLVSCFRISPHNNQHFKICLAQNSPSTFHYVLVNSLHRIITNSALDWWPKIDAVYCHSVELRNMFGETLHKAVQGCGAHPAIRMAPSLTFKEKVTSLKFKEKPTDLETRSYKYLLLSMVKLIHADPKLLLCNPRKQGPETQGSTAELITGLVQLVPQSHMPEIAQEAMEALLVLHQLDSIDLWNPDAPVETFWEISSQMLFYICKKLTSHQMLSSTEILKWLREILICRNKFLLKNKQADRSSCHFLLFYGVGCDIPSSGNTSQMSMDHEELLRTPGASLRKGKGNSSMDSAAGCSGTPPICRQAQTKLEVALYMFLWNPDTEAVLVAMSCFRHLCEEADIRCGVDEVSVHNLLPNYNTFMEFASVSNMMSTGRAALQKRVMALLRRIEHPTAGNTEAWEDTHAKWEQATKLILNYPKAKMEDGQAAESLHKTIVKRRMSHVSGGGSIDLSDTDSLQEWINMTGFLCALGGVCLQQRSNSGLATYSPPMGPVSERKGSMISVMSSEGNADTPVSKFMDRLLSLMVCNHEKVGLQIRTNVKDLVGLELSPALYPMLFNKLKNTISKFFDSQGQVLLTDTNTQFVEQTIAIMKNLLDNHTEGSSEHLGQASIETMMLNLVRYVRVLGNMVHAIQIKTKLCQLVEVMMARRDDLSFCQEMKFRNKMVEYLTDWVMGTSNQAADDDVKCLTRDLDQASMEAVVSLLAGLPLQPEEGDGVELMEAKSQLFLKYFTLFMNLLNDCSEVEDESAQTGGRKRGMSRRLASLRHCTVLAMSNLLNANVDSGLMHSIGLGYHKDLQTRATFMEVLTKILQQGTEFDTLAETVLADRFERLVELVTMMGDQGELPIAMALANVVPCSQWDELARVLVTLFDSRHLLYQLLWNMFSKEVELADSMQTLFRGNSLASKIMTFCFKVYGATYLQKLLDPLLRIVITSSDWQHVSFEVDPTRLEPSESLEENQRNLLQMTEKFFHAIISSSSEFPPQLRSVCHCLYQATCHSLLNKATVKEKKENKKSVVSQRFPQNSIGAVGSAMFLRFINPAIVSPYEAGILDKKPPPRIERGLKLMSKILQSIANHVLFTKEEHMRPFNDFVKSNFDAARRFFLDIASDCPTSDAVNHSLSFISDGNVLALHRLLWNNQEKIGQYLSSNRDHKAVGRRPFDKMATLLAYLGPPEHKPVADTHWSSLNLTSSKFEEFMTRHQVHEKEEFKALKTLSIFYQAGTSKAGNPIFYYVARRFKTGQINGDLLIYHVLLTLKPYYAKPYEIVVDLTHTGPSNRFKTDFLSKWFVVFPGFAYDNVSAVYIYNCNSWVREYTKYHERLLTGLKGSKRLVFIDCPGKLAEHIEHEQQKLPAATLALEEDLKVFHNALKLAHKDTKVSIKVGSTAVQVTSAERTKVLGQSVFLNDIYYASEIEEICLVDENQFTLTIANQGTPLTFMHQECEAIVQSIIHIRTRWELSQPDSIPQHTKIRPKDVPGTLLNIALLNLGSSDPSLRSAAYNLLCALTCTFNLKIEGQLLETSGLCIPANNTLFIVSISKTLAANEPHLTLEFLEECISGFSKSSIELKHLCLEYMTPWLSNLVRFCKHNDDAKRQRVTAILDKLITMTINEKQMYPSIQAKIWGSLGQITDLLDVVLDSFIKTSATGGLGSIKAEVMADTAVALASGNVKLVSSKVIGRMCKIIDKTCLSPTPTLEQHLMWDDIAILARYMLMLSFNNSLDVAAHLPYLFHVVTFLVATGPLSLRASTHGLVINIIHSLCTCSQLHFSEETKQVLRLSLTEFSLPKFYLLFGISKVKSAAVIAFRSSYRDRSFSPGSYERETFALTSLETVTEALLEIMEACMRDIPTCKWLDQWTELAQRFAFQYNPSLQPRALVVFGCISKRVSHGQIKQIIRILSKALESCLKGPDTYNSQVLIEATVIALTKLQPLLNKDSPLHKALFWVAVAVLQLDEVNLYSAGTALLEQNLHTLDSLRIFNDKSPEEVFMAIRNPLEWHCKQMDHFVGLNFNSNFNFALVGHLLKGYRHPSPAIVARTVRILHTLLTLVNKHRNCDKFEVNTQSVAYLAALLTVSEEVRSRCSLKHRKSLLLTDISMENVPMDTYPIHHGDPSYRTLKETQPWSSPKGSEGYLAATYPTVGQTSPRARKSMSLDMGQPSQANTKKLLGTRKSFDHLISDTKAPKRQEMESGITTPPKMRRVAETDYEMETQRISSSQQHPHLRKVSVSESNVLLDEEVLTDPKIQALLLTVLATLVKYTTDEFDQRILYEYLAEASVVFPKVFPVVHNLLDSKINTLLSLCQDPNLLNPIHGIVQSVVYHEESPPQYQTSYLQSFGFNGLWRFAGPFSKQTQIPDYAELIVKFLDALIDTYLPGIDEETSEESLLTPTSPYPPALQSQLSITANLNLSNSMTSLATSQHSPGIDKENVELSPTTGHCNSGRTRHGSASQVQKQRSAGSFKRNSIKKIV
inactive: [1] 0.072 | [2] -0.031 | [3] -0.02 | [4] -0.056 | [5] -0.008 | [6] -0.003 | [7] -0.089 | [8] 0.017 | [9] 0 | [10] 0.023

NPLOC4 isoform 2 (UniProt Q8TAT6)
inactive: [1] -0.022 | [2] 0.032 | [3] -0.004 | [4] 0.001 | [5] -0.012 | [6] 0.011 | [7] -0.016 | [8] -0.012 | [9] 0.007 | [10] 0.001

PAIP2 (UniProt Q9BPZ3)
Sequence of UniProt Q9BPZ3 (Q9BPZ3 whole entry, looked up): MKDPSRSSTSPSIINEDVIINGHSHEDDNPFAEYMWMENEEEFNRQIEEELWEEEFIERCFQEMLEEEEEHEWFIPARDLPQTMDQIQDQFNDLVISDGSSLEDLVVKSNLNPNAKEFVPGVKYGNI
inactive: [1] 0.044 | [2] 0.041 | [3] -0.016 | [4] -0.01 | [5] 0.004 | [6] -0.054 | [7] -0.053 | [8] -0.044 | [9] 0.022 | [10] 0.017

NFIC (UniProt P08651)
inactive: [1] 0.014 | [2] 0.063 | [3] -0.044 | [4] 0.025 | [5] 0.001 | [6] -0.084 | [7] -0.082 | [8] -0.016 | [9] -0.032 | [10] 0.052

NT5DC2 isoform 2 (UniProt Q9H857)
active: [5] 0.505
inactive: [1] 0.027 | [2] 0.008 | [3] 0.068 | [4] 0.03 | [6] -0.059 | [7] 0.04 | [8] -0.015 | [9] 0.036 | [10] 0.002

OSBP2 (UniProt Q969R2)
Sequence of UniProt Q969R2 (Q969R2 whole entry, looked up): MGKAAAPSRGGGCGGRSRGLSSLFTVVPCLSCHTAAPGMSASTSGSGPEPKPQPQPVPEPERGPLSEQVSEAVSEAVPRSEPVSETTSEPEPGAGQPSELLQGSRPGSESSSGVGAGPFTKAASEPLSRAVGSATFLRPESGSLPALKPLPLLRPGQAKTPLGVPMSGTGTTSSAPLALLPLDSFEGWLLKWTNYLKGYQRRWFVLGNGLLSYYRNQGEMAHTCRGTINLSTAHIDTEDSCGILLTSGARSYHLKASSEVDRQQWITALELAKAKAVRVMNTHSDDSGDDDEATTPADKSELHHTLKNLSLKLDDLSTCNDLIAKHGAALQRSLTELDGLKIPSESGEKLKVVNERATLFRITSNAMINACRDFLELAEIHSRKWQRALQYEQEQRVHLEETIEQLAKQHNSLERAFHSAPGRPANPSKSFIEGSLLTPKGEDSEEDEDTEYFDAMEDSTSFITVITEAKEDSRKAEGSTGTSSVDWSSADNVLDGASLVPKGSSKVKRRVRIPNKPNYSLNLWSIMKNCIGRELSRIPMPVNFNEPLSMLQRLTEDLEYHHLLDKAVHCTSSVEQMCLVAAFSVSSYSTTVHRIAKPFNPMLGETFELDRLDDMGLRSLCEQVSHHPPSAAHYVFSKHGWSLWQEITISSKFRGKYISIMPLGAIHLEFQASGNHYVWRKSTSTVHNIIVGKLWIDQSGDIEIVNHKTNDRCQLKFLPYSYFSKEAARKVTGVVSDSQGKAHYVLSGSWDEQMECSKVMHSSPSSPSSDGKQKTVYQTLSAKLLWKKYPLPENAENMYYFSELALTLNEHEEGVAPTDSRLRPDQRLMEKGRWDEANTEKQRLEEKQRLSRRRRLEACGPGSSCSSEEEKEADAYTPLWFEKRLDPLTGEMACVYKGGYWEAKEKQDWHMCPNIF
inactive: [1] -0.019 | [2] -0.254 | [3] 0.08 | [4] 0.032 | [5] -0.039 | [6] -0.077 | [7] -0.075 | [8] 0.037 | [9] -0.01 | [10] -0.061

ORC2 (UniProt Q13416)
inactive: [1] -0.004 | [2] -0.006 | [3] -0.006 | [4] 0.009 | [5] 0.015 | [6] 0.006 | [7] -0.022 | [8] 0 | [9] -0.024 | [10] -0.034

NSUN2 (UniProt Q08J23)
inactive: [1] 0.004 | [2] 0.04 | [3] -0.018 | [4] 0.006 | [5] 0.004 | [6] -0.006 | [7] -0.016 | [8] 0.033 | [9] -0.018 | [10] -0.002

NGLY1 (UniProt Q96IV0)
inactive: [1] 0.022 | [2] -0.064 | [3] -0.031 | [4] -0.01 | [5] -0.009 | [6] 0.009 | [7] -0.063 | [8] -0.001 | [9] -0.011 | [10] -0.024

NNT (UniProt Q13423)
Sequence of UniProt Q13423 (Q13423 whole entry, looked up): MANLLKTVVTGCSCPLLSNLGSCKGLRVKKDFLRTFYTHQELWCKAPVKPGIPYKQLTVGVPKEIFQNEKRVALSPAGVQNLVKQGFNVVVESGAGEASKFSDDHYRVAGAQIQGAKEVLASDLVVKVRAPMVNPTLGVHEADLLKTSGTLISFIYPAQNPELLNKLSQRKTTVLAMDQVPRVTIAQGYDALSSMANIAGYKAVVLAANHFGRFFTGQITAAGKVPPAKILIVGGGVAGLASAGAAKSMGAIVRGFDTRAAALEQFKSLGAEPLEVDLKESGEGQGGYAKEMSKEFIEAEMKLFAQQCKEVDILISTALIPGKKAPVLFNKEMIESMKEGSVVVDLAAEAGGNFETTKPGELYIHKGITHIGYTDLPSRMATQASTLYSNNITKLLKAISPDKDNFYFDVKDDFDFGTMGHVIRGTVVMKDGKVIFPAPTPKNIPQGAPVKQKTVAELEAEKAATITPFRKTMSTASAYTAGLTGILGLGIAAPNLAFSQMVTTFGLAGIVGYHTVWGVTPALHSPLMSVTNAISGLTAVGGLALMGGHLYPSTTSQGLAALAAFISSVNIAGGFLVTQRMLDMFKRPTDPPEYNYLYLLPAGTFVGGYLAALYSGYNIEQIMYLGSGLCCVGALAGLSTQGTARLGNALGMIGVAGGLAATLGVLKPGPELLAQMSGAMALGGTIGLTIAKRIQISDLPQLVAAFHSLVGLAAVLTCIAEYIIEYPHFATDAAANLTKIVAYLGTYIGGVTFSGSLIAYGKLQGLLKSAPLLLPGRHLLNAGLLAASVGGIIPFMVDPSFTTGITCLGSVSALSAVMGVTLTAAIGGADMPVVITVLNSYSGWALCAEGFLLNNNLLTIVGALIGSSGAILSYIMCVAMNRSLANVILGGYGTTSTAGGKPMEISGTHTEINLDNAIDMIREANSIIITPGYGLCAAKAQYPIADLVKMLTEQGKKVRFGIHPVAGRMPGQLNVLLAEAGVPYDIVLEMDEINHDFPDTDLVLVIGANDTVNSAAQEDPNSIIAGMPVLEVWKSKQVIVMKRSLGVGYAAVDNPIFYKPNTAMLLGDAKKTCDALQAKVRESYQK
inactive: [1] -0.027 | [2] 0.013 | [3] -0.014 | [4] -0.012 | [5] -0.006 | [6] -0.008 | [7] -0.033 | [8] 0 | [9] 0.031 | [10] -0.026

NAA38 isoform 2 (UniProt Q9BRA0)
inactive: [1] 0.049 | [2] -0.065 | [3] 0.013 | [4] 0.019 | [5] -0.045 | [6] -0.055 | [7] 0.008 | [8] -0.052 | [9] 0.008 | [10] 0.031

NCAPD2 (UniProt Q15021)
inactive: [1] 0.011 | [2] 0.011 | [3] -0.005 | [4] 0.032 | [5] -0.009 | [6] -0.016 | [7] -0.025 | [8] -0.007 | [9] -0.005 | [10] -0.001

PARG (UniProt Q86W56)
inactive: [1] 0.009 | [2] -0.013 | [3] -0.062 | [4] 0.008 | [5] -0.011 | [6] 0.004 | [7] -0.013 | [8] 0.003 | [9] -0.011 | [10] 0.048

PBK (UniProt Q96KB5)
inactive: [1] 0.012 | [2] 0.026 | [3] -0.044 | [4] 0.014 | [5] -0.014 | [6] 0.008 | [7] -0.001 | [8] -0.007 | [9] -0.011 | [10] -0.007

NBEAL2 (UniProt Q6ZNJ1)
inactive: [1] 0.032 | [2] 0.011 | [3] -0.031 | [4] 0.038 | [5] 0.017 | [6] -0.004 | [7] -0.032 | [8] -0.012 | [9] 0.024 | [10] -0.01
